# Results filed as inconclusive are left out. A number with no mark means an inactive call. Calls of active or inactive are those of the source. Calls come from the whole dose curve; as a rule, active = well fitted inhibition curve with a large enough effect; inconclusive = small, poorly fitted or top-dose-only effect; inactive = flat fitted curve, though single readings scatter.
# Molecular target: Calcium and integrin-binding protein 1 (Homo sapiens) (UniProt Q99828)
# Assay: Primary qHTS for Identification of Calcium Integrin Binding Protein 1 (CIB1) Competitor (AID 1508620); note: top concentration of the series differs between compounds
# Settings: CIB1-GST / FITC-alphaIIb peptide fluorescence polarization; series mostly up to 114 µM; activity change, negative = inhibition: at the top concentration
# In short: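 Fluorescence polarization competition: GST-tagged CIB1 (1 uM final) preincubated with compound 15 min at room temperature, then FITC-labelled alphaIIb peptide (100 nM final) added. After 15 min at room temperature, polarization read at Ex 480/Em 540.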
# % is set by controls: 0 for no effect and ±100 for the full control effect.
# Chain of Calcium and integrin-binding protein 1 (Homo sapiens) (Q99828 whole entry, looked up): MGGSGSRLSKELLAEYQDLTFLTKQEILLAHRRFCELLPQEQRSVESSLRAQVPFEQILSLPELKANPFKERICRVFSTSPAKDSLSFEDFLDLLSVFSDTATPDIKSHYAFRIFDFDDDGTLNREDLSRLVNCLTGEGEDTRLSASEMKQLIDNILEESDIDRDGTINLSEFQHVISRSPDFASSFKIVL
SMILES,"activity change, negative = inhibition",Potency
CN1CCOc2ccc(S(=O)(=O)N3CCN(S(=O)(=O)c4c(F)cccc4F)CC3)cc21,10.4%,
COc1ccc(C2=Nn3c(nnc3-c3ccccc3OC)SC2)c(OC)c1,-3.3%,
O=C(c1cc2sccc2n1Cc1ccccc1)N(CCc1ccc(O)c(O)c1)Cc1ccccc1,4.03%,
C=Cc1ccc(C(=O)N2CCCC(CCC(=O)N3CCN(c4ccccn4)CC3)C2)cc1 (centres undefined),-0.21%,
C=CCNc1nnc(-c2cccc3ccccc23)o1,0.526%,
Cc1cc2c(s1)c1cnn(Cc3ccc(F)c(F)c3)c(=O)c1n2C,3.79%,
N=c1c2c(ncn1-c1ccccc1)Oc1ccc3ccccc3c1C2c1ccc2c(c1)OCCO2 (centres undefined),56.6%,
O=[S+]([O-])(c1ccc(N2CCOCC2)nc1)N1CCN([S+](=O)([O-])c2c(F)cccc2F)CC1,-3.05%,
COc1ccc(C(=O)N(Cc2ccccc2)Cc2ccco2)c(O)c1,-8.23%,
CCN(CC)C(=O)COC(=O)c1ccc(S(C)(=O)=O)c([N+](=O)[O-])c1,-6.92%,
S=C(Nc1cc(Cl)ccn1)N1CCN(c2ccc(Cl)cc2Cl)CC1,1.39%,
COc1cccc(C2c3c(ncn(-c4ccccc4)c3=N)Oc3ccc4ccccc4c32)c1 (centres undefined),,inactive
COc1ccc(OC)c(C2=Nn3c(nnc3-c3ccccc3OC)SC2)c1,6.28%,
O=[S+]([O-])(c1c(F)cccc1F)N1CCN([S+](=O)([O-])c2cccc3nonc23)CC1,-0.115%,
O=C(Nc1ccc(-c2ccccc2)cc1)Nc1nnc(-c2ccncc2)s1,-4.01%,
Cc1cc(NS(=O)(=O)CCNC(=O)Cc2ccc(Cl)c(Cl)c2)no1,-3.59%,
Cn1ccc2cc(-c3ccc4ncnc(NCc5cccs5)c4c3)ccc21,6.55%,
S=C(Nc1ccc(Cl)c(Cl)c1)Nc1nnc(-c2ccncc2)o1,-1.5%,
COC(=O)C1CCN(C(=O)c2ccc3c(c2)ncn3-c2cccc(C)c2)CC1,4.56%,
COc1cccc(C2c3c(ncn(-c4ccc(-c5ccccc5)cc4)c3=N)Oc3ccc4ccccc4c32)c1 (centres undefined),10.8%,

SMILES,"activity change, negative = inhibition",Potency
COc1cccc(C2c3c(ncn(-c4ccc5c(c4)OCO5)c3=N)Oc3ccc4ccccc4c32)c1 (centres undefined),-0.936%,
COc1ccc(C2=Nn3c(nnc3-c3ccc(OC)cc3OC)SC2)c(OC)c1,-0.296%,
Cc1ccc(N[S+](=O)([O-])c2cc3c(cc2Cl)CCC(=O)N3)cc1Br,-5.02%,
C[C@@H](N)C(=O)Nc1cccc(-c2nn3c(=O)cc(N4CCNCC4)nc3s2)c1,-0.112%,
Oc1ccc(/C=C/c2ccccc2F)c2cccnc12,-4.89%,
O=C(CNC(=O)c1cccc(Cl)c1)OC(C(=O)Nc1cc(C(F)(F)F)ccc1Cl)c1ccccc1 (centres undefined),-0.117%,
COc1cc(O)c(C(CC(=O)N2CCCC(C(=O)c3ccccc3)C2)c2ccc3c(c2)OCO3)c(OC)c1 (centres undefined),8.78% [at 228 µM],
COc1ccnc(NC(=S)N2CCN(c3cccc(Cl)c3Cl)CC2)c1,-16.1%,
O=C(CN1C(=O)N/C(=C\c2cccn2-c2cccc(C(=O)O)c2)C1=O)Nc1ccccc1F,-5.75%,
Cc1cccc(S(=O)(=O)N2CCN(S(=O)(=O)c3ccc4c(c3)OCCO4)CC2)c1,-7.77%,
O=C1c2ccccc2C(=O)N1c1cccc(=O)[nH]1,1.08%,
CC(C)(NC(=O)Nc1ccccc1Cl)C(=O)N1CCC(C(=O)O)CC1,-6.52%,
O=C(Nc1ccc2ccccc2c1)Nc1nnc(Br)s1,8.09%,
O=C(O)c1ccc2c(c1)C(=O)N([C@H](Cc1ccccc1)C(=O)O)C2=O,1.35%,
COc1ccc(Nc2cc(O)c3ncccc3c2)cc1,-7.43%,
CN(C)c1cccc(-c2nccc(N3CCC(C(N)=O)CC3)n2)c1,-4.34%,
COc1ccc(C2Nc3ccccc3C(=O)N2CCO)cc1COc1ccc(NC(C)=O)cc1 (centres undefined),5.2%,
CCCCCNc1oc(-c2cccc3ccccc23)nc1C#N,2.34%,
Cc1ccc(S(=O)(=O)Nc2cccc3cccnc23)cc1,1.42%,
